# From the supplement of paper PMC6992640
# System: WHIM2 (cells of a triple-negative basal-like breast cancer xenograft)
# Test: cell viability of combination (% of vehicle); higher = less cytotoxic
# Details: 1 µM; 72 h; partner dose: 10 nM
# Experimental: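 PDX cells were treated for 72 h with each drug at 1 µM plus afatinib (10 nM; 1 µM for WHIM30). Luciferase viability is expressed as percent of vehicle.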
row,Compound,cell viability of combination
1,CC(C)CC(NC(=O)C(NC(=O)c1cccc(-c2ccccc2)n1)C(C)O)B(O)O (centres undefined) + CN(C)C/C=C/C(=O)Nc1cc2c(Nc3ccc(F)c(Cl)c3)ncnc2cc1O[C@H]1CCOC1 [Afatinib],97
2,COc1cc2nccc(Oc3ccc(NC(=O)Nc4cc(C)on4)c(Cl)c3)c2cc1OC [Tivozanib (AV-951)] + CN(C)C/C=C/C(=O)Nc1cc2c(Nc3ccc(F)c(Cl)c3)ncnc2cc1O[C@H]1CCOC1 [Afatinib],39.8
3,CCN(CC)CCNC(=O)c1c(C)[nH]c(C=C2C(=O)Nc3ccc(F)cc32)c1C.O=C(O)CC(O)C(=O)O [Sunitinib malate] + CN(C)C/C=C/C(=O)Nc1cc2c(Nc3ccc(F)c(Cl)c3)ncnc2cc1O[C@H]1CCOC1 [Afatinib],44.2
4,CC[C@@H]1/C=C(\C)C[C@H](C)C[C@H](OC)[C@H]2O[C@@](O)(C(=O)C(=O)N3CCCC[C@H]3C(=O)O[C@H](/C(C)=C/[C@@H]3CC[C@H](Cl)[C@H](OC)C3)[C@H](C)[C@@H](O)CC1=O)[C@H](C)C[C@@H]2OC [Pimecrolimus] + CN(C)C/C=C/C(=O)Nc1cc2c(Nc3ccc(F)c(Cl)c3)ncnc2cc1O[C@H]1CCOC1 [Afatinib],42.6
5,CC1(C)Cc2c(-c3ccccc3)c(-c3ccc(Cl)cc3)c(CC(=O)O)n2C1 [Licofelone] + CN(C)C/C=C/C(=O)Nc1cc2c(Nc3ccc(F)c(Cl)c3)ncnc2cc1O[C@H]1CCOC1 [Afatinib],46.8
6,Cc1ccc(-n2[nH]c(C)c(NN=C3C=CC=C(c4cccc(C(=O)O)c4)C3=O)c2=O)cc1C [Eltrombopag] + CN(C)C/C=C/C(=O)Nc1cc2c(Nc3ccc(F)c(Cl)c3)ncnc2cc1O[C@H]1CCOC1 [Afatinib],48.5
7,CC(C)(C)c1ccc(C(=O)CCCN2CCC(OC(c3ccccc3)c3ccccc3)CC2)cc1 [Ebastine] + CN(C)C/C=C/C(=O)Nc1cc2c(Nc3ccc(F)c(Cl)c3)ncnc2cc1O[C@H]1CCOC1 [Afatinib],50.3
8,COCCOC(=O)C1=C(C)NC(C)=C(C(=O)OCC=Cc2ccccc2)C1c1cccc([N+](=O)[O-])c1 (centres undefined) [Cilnidipine] + CN(C)C/C=C/C(=O)Nc1cc2c(Nc3ccc(F)c(Cl)c3)ncnc2cc1O[C@H]1CCOC1 [Afatinib],40.4
9,COc1ccc2cc1Oc1ccc(cc1)CC1c3c(cc4c(c3Oc3cc5c(cc3OC)CCN(C)C5C2)OCO4)CCN1C (centres undefined) [Cepharanthine] + CN(C)C/C=C/C(=O)Nc1cc2c(Nc3ccc(F)c(Cl)c3)ncnc2cc1O[C@H]1CCOC1 [Afatinib],38.1
10,C=C1C(=CC=C2CCCC3(C)C2CCC3C(C)CCCC(C)C)CC(O)CC1O (centres undefined) [Alfacalcidol] + CN(C)C/C=C/C(=O)Nc1cc2c(Nc3ccc(F)c(Cl)c3)ncnc2cc1O[C@H]1CCOC1 [Afatinib],34.4
11,CCCCCCCCCCCCCCCCOP(=O)([O-])OCC[N+](C)(C)C [Miltefosine] + CN(C)C/C=C/C(=O)Nc1cc2c(Nc3ccc(F)c(Cl)c3)ncnc2cc1O[C@H]1CCOC1 [Afatinib],49.3
12,CC1CC(=O)NN=C1c1ccc(NN=C(C#N)C#N)cc1 (centres undefined) [Levosimendan] + CN(C)C/C=C/C(=O)Nc1cc2c(Nc3ccc(F)c(Cl)c3)ncnc2cc1O[C@H]1CCOC1 [Afatinib],51.2
13,CNCCC(Oc1ccc(C(F)(F)F)cc1)c1ccccc1.Cl (centres undefined) [Fluoxetine HCl] + CN(C)C/C=C/C(=O)Nc1cc2c(Nc3ccc(F)c(Cl)c3)ncnc2cc1O[C@H]1CCOC1 [Afatinib],43.8
14,CO[C@H]1/C=C/O[C@@]2(C)Oc3c(C)c(O)c4c(O)c(c(/C=N/N5CCN(C6CCCC6)CC5)c(O)c4c3C2=O)NC(=O)/C(C)=C\C=C\[C@H](C)[C@H](O)[C@@H](C)[C@@H](O)[C@@H](C)[C@H](OC(C)=O)[C@@H]1C [Rifapentine] + CN(C)C/C=C/C(=O)Nc1cc2c(Nc3ccc(F)c(Cl)c3)ncnc2cc1O[C@H]1CCOC1 [Afatinib],46.2
15,C=CC(=O)Nc1cc(Nc2nccc(-c3cn(C)c4ccccc34)n2)c(OC)cc1N(C)CCN(C)C + CN(C)C/C=C/C(=O)Nc1cc2c(Nc3ccc(F)c(Cl)c3)ncnc2cc1O[C@H]1CCOC1 [Afatinib],34.9
16,COc1cccc2c1C(=O)c1c(O)c3c(c(O)c1C2=O)CC(O)(C(=O)CO)CC3OC1CC(N)C(O)C(C)O1.Cl (centres undefined) [Doxorubicin (Adriamycin) HCl] + CN(C)C/C=C/C(=O)Nc1cc2c(Nc3ccc(F)c(Cl)c3)ncnc2cc1O[C@H]1CCOC1 [Afatinib],13.6
17,CN1CCCC1CCOC(C)(c1ccccc1)c1ccc(Cl)cc1.O=C(O)C=CC(=O)O (centres undefined) [Clemastine Fumarate] + CN(C)C/C=C/C(=O)Nc1cc2c(Nc3ccc(F)c(Cl)c3)ncnc2cc1O[C@H]1CCOC1 [Afatinib],54
18,CC(C)Nc1cc(-c2c[nH]c(C(=O)NC(CO)c3cccc(Cl)c3)c2)c(Cl)cn1 (centres undefined) + CN(C)C/C=C/C(=O)Nc1cc2c(Nc3ccc(F)c(Cl)c3)ncnc2cc1O[C@H]1CCOC1 [Afatinib],30.3
19,CNCCCC12CCC(c3ccccc31)c1ccccc12.Cl [Maprotiline HCl] + CN(C)C/C=C/C(=O)Nc1cc2c(Nc3ccc(F)c(Cl)c3)ncnc2cc1O[C@H]1CCOC1 [Afatinib],46
